Compounds with a hit are over-represented: about 9.3% of the library has one in this group of screens.
VACV mCherry inh: vaccinia inhibition (mCherry reporter) | Potency, µM (top dose mostly 36.5 µM), without a hit: at the highest dose activity change, negative = inhibition, actives largely listed as inhibitors | Vaccinia virus mCherry reporter infection, fluorescence | actives 0.63% (n = 310,000); calls by dose curve; tested in A549 cells; further: potency means the concentration at half of the fitted maximal effect; nearly all actives have a fitted effect of over 35% in size
HCMV inh: inhibitors of human cytomegalovirus | HFF cells, HCMV-luciferase reporter, 72 h; hits give low values | activity change, negative = inhibition, % at 57.5 µM | actives 4.5% (n = 410,000) | AID 1259415; in the data active means activity change below about -60%; inconclusive means no clear call, values can overlap the other calls; inactive means above about -39%
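Two compound doses tested in HFFs infected with HCMV-luciferase, MOI 1 PFU/cell, 72 h at 37C. Lysate luminescence read with OneGlo; data normalized against buffer-only and 10uM Salinomycin inhibitor controls.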
FMDV inh: antivirals against foot and mouth disease virus; FMDV antiviral cell-based qHTS; Potency, µM (top dose mostly 57.9 µM), inactives show at the top dose activity change, negative = inhibition, hits mostly inhibitors; actives 1.2% (n = 410,000); calls by dose curve; tested in HEK293T cells; further: read-out not given here; potency means the concentration at half of the fitted maximal effect; nearly all actives have a fitted effect of over 45% in size
VACV Venus inh: inhibitors of vaccinia virus (Venus reporter). Vaccinia virus Venus reporter expression, fluorescence. actives 0.46% (n = 330,000). Potency, µM (series often up to 36.5 µM), for the others: at the top dose activity change, negative = inhibition, hits mostly inhibitors. AID 720580; calls by dose curve; tested in A549 cells; further: potency means the concentration at half of the fitted maximal effect; nearly all actives have a fitted effect of over 30% in size
HCV inhibitor: HCV inhibition. Potency, µM (top dose mostly 41.8 µM), for the others: at the top dose activity change, negative = inhibition, hits mostly inhibitors. Huh7.5.1 HCVcc-Cre infection, luciferase reporter, 44 h. actives 3.4% (n = 340,000); further: potency means the concentration at half of the fitted maximal effect
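Whole-lifecycle infectious HCVcc-Cre system; cells 1,000/well, compound then virus (~0.5 moi) added 4 h after plating, 44 h culture. Luciferase read 15 sec following 15 min substrate incubation, room temp.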
Sm TGR block: S. mansoni TGR enzyme inhibition | Q962Y6 | purified TGR, DTNB reduction, TNB absorbance 405 nm | Potency, µM (top dose mostly 114 µM), for inactives: at the highest dose activity change, negative = inhibition, hits mostly inhibitors | actives 3% (n = 360,000) | AID 485364; further: potency means the concentration at half of the fitted maximal effect; nearly all actives have a fitted effect of over 60% in size
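Kinetic colorimetric format: TGR-catalysed, NADPH-driven DTNB reduction monitored via TNB absorbance. Enzyme dispensed at 20 nM; compound exposure 15 min at room temperature before reaction start.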
Starred values were filed as active, the others as inactive; i = inactive; u = inconclusive; x = no result given. Unless noted, the call rests on the fitted dose curve; in most records, active means well fitted curve in the direction sought with a large enough effect; inconclusive means small, poorly fitted or top-dose-only effect, or another doubt; inactive means no such curve, though single readings can be large; an effect the other way counts as inactive or inconclusive. On the % scale 0 is the no-effect control and ±100 the full control effect.

SMILES	VACV mCherry inh	HCMV inh	FMDV inh	VACV Venus inh	HCV inhibitor	Sm TGR block
CCCCNC(=O)CSc1nc2cc3c(cc2c(=O)n1Cc1ccc(C(=O)NCCc2ccc(OC)c(OC)c2)cc1)OCO3	-17%	-11	-6%	-25%	x	-1%
COc1ccccc1C(=O)NC(=O)Nc1ccc(-c2cc(C(F)(F)F)nn2-c2ccccc2)cc1	-19%	-36	u	-21%	x	4%
COc1cc([N+](=O)[O-])ccc1-c1ccc(C(=O)Nc2ccc(NC(C)=O)cc2)o1	-9%	u	-3%	-4%	-16%	20µM*
CC(C)NC[C@H](O)COc1cccc2[nH]ccc12	-11%	-81*	-8%	-8%	u	3%
CCN(C(=O)CSc1nnc(NCc2ccccc2)s1)C1CCS(=O)(=O)C1 (stereo not drawn)	x	-74*	3%	x	8%	-3%
NC(=O)CSc1nnc(-c2cc(-c3cccs3)nc3ccccc23)o1	u	-18	-12%	1.6µM*	u	-11%
CCCCOc1ccc(C(=O)Nc2ccncc2)cc1	x	-76*	u	u	8.9µM*	6%
CCCC(=O)N/C(N)=N/c1nc(C)c2cc(C)ccc2n1	2.2µM*	-2	15%	u	6.3µM*	17%
CCCOc1ccc(OCCCCNC(C)CC)cc1 (stereo not drawn)	-17%	10	-1%	-19%	u	-1%
O=C(Nc1ccc(Oc2cccnc2)cc1)C1CCCCN1Cc1ccc(CO)o1 (stereo not drawn)	-9%	-9	-1%	-24%	-9%	-33%
COc1ccccc1NC(=O)Nc1ccc(Cl)c(S(=O)(=O)Nc2ccccc2OC)c1	-8%	4	4%	-7%	u	-5%
CC(C)(C)OC(=O)NCCCC[C@@H](C(=O)NCCCCCCCCCCC(=O)N1CCN(C(=O)OC(C)(C)C)CC1)n1cc(CCO)nn1	-5%	-21	14µM*	u	u	-7%
NC(N)=NS(=O)(=O)c1ccc(NC(=S)NC(=O)/C=C/c2ccco2)cc1	0%	-26	-15%	1%	25%	-36%
Cc1noc(C)c1C(=O)OCC(=O)c1cc(C)n(Cc2ccccc2Cl)c1C	x	-38	-3%	x	11µM*	0%
O=C(Nc1ccc(Cl)c(Cl)c1)c1ccco1	-5%	23	0%	-22%	u	4%
CCOC(=O)C1=C(C)N(C)C(=O)NC1c1cc2c(cc1[N+](=O)[O-])OCO2 (stereo not drawn)	-7%	-4	12%	-6%	8%	-33%
COc1cccc(C2=CC(=O)C[C@H](c3ccc(Cl)cc3)C2)c1	-5%	-31	-17%	-21%	-4%	-2%
CCN1CCc2nc(N)oc2CC1	-7%	-70*	-16%	-14%	11%	5.6µM*
C=CCc1ccccc1OCC(CN1CCCCC1)OC(C)=O (stereo not drawn)	-14%	-21	-5%	-13%	-9%	u
O=c1oc2cc(O)c(Cl)cc2c2ccccc12	i	22	-12%	-12%	-2%	-7%
CCc1cc(=O)oc2c3c(cc(OCC(=O)NCCCOC)c12)OC(C)(C)CC3	-3%	-69*	3%	-16%	u	-7%
OC[C@@H]1CN(Cc2cccc(C(F)(F)F)c2)C[C@H](n2cnc3c(NCc4ccco4)ncnc32)O1	-14%	u	0%	-5%	x	x
Cc1cccc(NC(=O)[C@H](Cc2c[nH]c3ccccc23)NC(=O)[C@@H]2Cc3ccccc3CN2)c1	11µM*	x	-4%	33%	4µM*	8%
O=C(Nc1cccn(Cc2c(Cl)cccc2Cl)c1=O)c1ccc(Cl)cc1Cl	x	-97*	u	x	11µM*	8%
CC(C)Sc1nc2c([nH]c3ccccc32)c(=O)n1C	i	-20	-15%	-3%	-17%	7%
SMILES	VACV mCherry inh	HCMV inh	FMDV inh	VACV Venus inh	HCV inhibitor	Sm TGR block
Cc1nn(Cc2c(Cl)cccc2Cl)c(C)c1NC(=O)c1cn(-c2ccccc2)nc1-c1ccccc1	u	x	u	u	6%	-4%
COc1ccc(-c2nc3cnc(Nc4ccc(F)c(Cl)c4)cc3n2C)cc1OC	x	-30	x	x	x	x
CC1(c2nnc(-c3cccc(Cl)c3)o2)CC(c2ccc(C#N)cc2)=NO1 (stereo not drawn)	i	-21	-19%	-9%	-14%	x
CCc1cc(=S)n2c([nH]c3ccccc32)c1C#N	-24%	x	u	-25%	-13%	1.6µM*
O=C(Nc1cccc(Cl)c1)Nc1cc(S(=O)(=O)N2CCCCC2)ccc1Cl	-25%	-99*	u	u	11µM*	-1%
CCN1CCN(C(=O)CS(=O)Cc2nc(-c3ccc(OC)cc3)oc2C)CC1 (stereo not drawn)	i	9	-25%	-13%	5%	u
COc1ccc(C2(C)NC(=O)N(CC(=O)Nc3ccc(Br)c(C)c3)C2=O)cc1OC (stereo not drawn)	i	10	-26%	-25%	u	5%
